# This is a sample that favours compounds with a hit; in the whole collection about 2.4% have one here.
# CHO-K1 Ca PAM – nonselective activator or artifact in parental CHO-K1 calcium assay; 360,000 compounds, 0.02% hits; ATP EC20, Fluo-8 calcium fluorescence; 0% at ATP EC20, 100% at ATP max; activation, % at 3 µM;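 active = activation above the run cutoff, the mean activation of all test compounds plus 3 SD, cut at about 40% in these data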;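 note: peak over basal fluorescence ratio in a 140 s read after ATP addition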
# CHO-K1 Ca antag – nonselective inhibitor or artifact in parental CHO-K1 cells; ATP-induced calcium, Fluo-8 fluorescence; inhibition, % at 3 µM; 360,000 compounds, 0.6% hits;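 active = inhibition above a per-plate cutoff, the plate's mean sample inhibition plus 3 SD, cut at about 24% in these data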;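 note: 0% = DMSO plus EC80 ATP and 100% = DMSO alone without ATP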
# M1 PAM – potentiates human M1 receptor response to acetylcholine; P11229; AID 588819; 360,000 compounds, 0.088% hits; CHO-K1 hM1, Fluo-8 calcium fluorescence, ACh EC20; 0% = ACh EC20, 100% = maximal ACh; activation, % at 3 µM; in the data active = activation above about 19%, passing the limit was not always enough
# Target sequence (P11229 whole entry, looked up): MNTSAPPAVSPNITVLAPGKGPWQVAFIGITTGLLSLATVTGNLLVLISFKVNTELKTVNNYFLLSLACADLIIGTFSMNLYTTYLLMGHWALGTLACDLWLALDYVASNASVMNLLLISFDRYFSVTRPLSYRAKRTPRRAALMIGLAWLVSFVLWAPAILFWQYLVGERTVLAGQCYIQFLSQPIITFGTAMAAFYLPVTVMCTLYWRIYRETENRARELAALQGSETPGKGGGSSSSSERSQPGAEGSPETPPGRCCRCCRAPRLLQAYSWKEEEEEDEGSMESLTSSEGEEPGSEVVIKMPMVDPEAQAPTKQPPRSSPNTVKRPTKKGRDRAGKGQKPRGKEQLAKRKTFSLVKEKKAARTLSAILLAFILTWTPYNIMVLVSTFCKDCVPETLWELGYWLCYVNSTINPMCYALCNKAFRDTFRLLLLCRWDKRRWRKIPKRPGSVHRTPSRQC
# M1 ag parental – M1 agonist counterscreen hit in parental CHO-K1 cells. Fluo-8 calcium fluorescence; scaled to maximal ATP response, vehicle zero. activation, % at 3 µM. 360,000 compounds, 0.48% hits; in the data active = activation above about 15%;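 note: untransfected CHO-K1 host cells lacking M1 receptor as counterscreen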
# CHRM1 antagonist – blocks human M1 muscarinic receptor | inhibition, % at 3 µM | P11229 | 360,000 compounds, 1.3% hits | CHO-K1 hM1, Fluo-8 calcium fluorescence, ACh EC80 antagonist;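 active = percent inhibition above its own plate's cutoff, namely the mean of that plate's compound wells plus 3 SD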;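 note: peak over basal fluorescence ratio during 140 s after agonist addition; 0% = ACh EC80 plus DMSO and 100% = DMSO alone without agonist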
# CHRM1 agonist – agonists of human M1 muscarinic receptor; AID 588814; 360,000 compounds, 0.33% hits; activation, % at 3 µM; CHO-K1 hM1, Fluo-8 calcium fluorescence, agonist mode; 0% DMSO, 100% acetylcholine EC100; P11229;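 active = activation above the run's mean compound activation plus 3 SD, cut at about 16% in these data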;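 note: peak over basal fluorescence ratio within a 140 s kinetic read after compound addition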
# * hit, by the source's call.
SMILES,CHO-K1 Ca PAM,CHO-K1 Ca antag,M1 PAM,M1 ag parental,CHRM1 antagonist,CHRM1 agonist
COc1ccccc1N1CCN(Cc2nc(-c3ccc(F)cc3)oc2C)CC1,15.6,2.2,-0.1,2.6,3.0,-8.9
CC(=O)c1ccc(NS(=O)(=O)c2ccc(C(C)(C)C)cc2)cc1,3.0,-4.6,-4.8,7.0,9.3,-3.1
Cc1ccc(S(=O)(=O)C(C#N)c2nc3ccccc3nc2N2CCN(C)CC2)cc1C (configuration not stated),16.4,6.4,13.5,-0.1,-7.4,-0.7
CCC[N+](CC#Cc1ccccc1)(CCC)CC(=O)OC,19.9,-3.8,1.1,-0.2,-3.6,-11.7
C=CCOn1c(=O)c(-c2cccs2)[n+]([O-])c2ccccc21,-9.6,28.3*,-8.9,0.1,15.2,-4.3
CCCC(=O)Nc1ccc2c(c1)nc(CCN1CCN(c3ccccn3)CC1)n2C,-9.9,8.4,-20.8,0.1,25.5,-7.2
Cn1c(CN2CCN(c3cccc(Cl)c3)CC2)nc2ccccc21,-3.4,0.9,-14.8,0.5,26.1*,-6.5
COc1cccc(NC(=O)C2CCN(S(=O)(=O)c3ccc4c(c3)CC(C)N4C(C)=O)CC2)c1 (configuration not stated),3.0,-15.2,-4.5,9.2,3.9,-0.3
COc1ccc(CNCCNC(=O)c2nonc2N)cc1OC,-4.9,23.2,9.2,-0.2,4.4,-4.2
CN(c1ccccc1)S(=O)(=O)c1cc(C(=O)NCCCn2ccnc2)ccc1Cl,-13.2,6.1,-3.4,0.1,9.6,-7.4
CS(=O)(=O)N1CCC(C(=O)N2CCN(c3ccccc3F)CC2)CC1,19.3,-1.1,10.9,17.0*,-6.8,-6.6
CC(C)C(=O)Nc1ccc2c(c1)nc(CCN1CCN(c3ccccc3)CC1)n2C,-15.9,10.6,-19.4,0.3,44.5*,-8.3
COC(=O)c1cnc(Nc2nc(C(N)Cc3ccc(OC)cc3)cs2)nc1C(F)(F)F (configuration not stated),17.1,-1.8,3.1,3.5,-3.5,3.5
Cc1no[n+]([O-])c1COc1cccc(/C=C2\N=C(c3ccccc3)OC2=O)c1,13.0,4.9,11.5,-0.6,-10.2,-2.8
Cc1cc(C(=O)NCC(=O)OCC(=O)NCCc2ccccc2)ccc1[N+](=O)[O-],-18.1,52.6*,2.9,-1.0,5.8,-1.4
CC(Sc1nnc(CN2CCCC2)n1Cc1ccccc1)C(=O)Nc1ccc(F)cc1Cl (configuration not stated),-19.0,23.8*,-2.0,-0.6,-3.1,-4.8
O=C(CCN1CCN(C(c2ccccc2)c2ccccc2)CC1)N/N=C/c1ccc(O)cc1,9.9,-3.3,-26.9,1.6,36.9*,-10.8
COc1cc(/C=N/NC(=O)c2nc(-c3ccccc3)n(-c3ccccc3)n2)ccc1O,13.9,-1.3,3.4,1.3,-2.5,-6.0
CC(C)NS(=O)(=O)c1ccc(OCC(=O)NCc2ccccc2)cc1,19.1,-13.8,-1.2,0.7,-21.0,-3.6
O=c1cc(COc2ncnc3ccccc23)nc2sccn12,16.9,-6.9,4.5,0.9,-26.2,-2.7
CSc1ccc(OC2(C)CCN(Cc3ccccc3)C2)cc1 (configuration not stated),-11.8,-0.8,-22.4,0.0,27.6*,-8.4
CCOc1ccc(S(=O)(=O)N2CCCCC2)cc1NC(=O)CN1C(=O)NC(CC)(c2ccccc2)C1=O (configuration not stated),-5.2,8.6,5.5,3.7,-10.9,-1.6
Cc1cc(OCc2cc(C(=O)N3CCC(Oc4cccnc4)CC3)no2)cc(C)c1Cl,-12.6,25.5*,-8.6,13.2,30.8*,-0.9
CN1CCC2(CC1)N=C(c1ccc(F)cc1)C(=S)N2C(=O)c1ccccc1,-12.1,10.3,-25.6,0.0,44.5*,-6.6
CC(C)n1c(NCc2ccccc2O)nc2ccccc21,16.9,1.3,8.6,23.2*,-8.3,-4.4
SMILES,CHO-K1 Ca PAM,CHO-K1 Ca antag,M1 PAM,M1 ag parental,CHRM1 antagonist,CHRM1 agonist
Cc1ccc(OCC(=O)Nc2ccc3c(c2)nc(CCN2CCN(c4ccccn4)CC2)n3C)cc1,7.5,2.4,-28.5,6.7,62.2*,-1.3
O=C(CNS(=O)(=O)c1ccc(Br)s1)NCc1ccc(F)cc1,7.3,-16.3,-5.6,3.2,0.9,-8.9
O=C(Nc1ccc(F)c(Cl)c1)Nc1csc2ccccc12,-10.5,27.6*,-15.6,13.3,38.0,5.6
COCC(=O)N1CCC(Oc2ccc(C(=O)N3C[C@@H]4CCC[C@H]3C4)cc2)CC1,-12.8,23.8*,-5.2,0.4,4.8,-0.3
COc1ccc(/C=C2\CN(Cc3ccccc3)C/C(=C\c3ccc(OC)cc3)C2=O)cc1,0.9,4.2,4.5,0.3,-8.4,-4.8
Cc1ccc(C)c(N2CCN(C(=O)CCc3nc(-c4cccc(F)c4)no3)CC2)c1,6.0,2.8,-5.2,0.2,5.7,-3.5
O=C(COc1ccccc1)N1c2ccccc2Sc2ccccc21,21.7,-11.6,-16.0,1.9,15.0,-9.1
CC(C)c1ccc(N=c2c([N+](=O)[O-])nn(-c3ccc4c(c3)OCCO4)n2O)cc1,9.3,-11.8,-24.2,8.6,38.5*,-4.7
CSc1nnnn1CCn1nnnc1SC,-9.5,35.9*,-2.7,-0.5,-0.6,-3.0
COc1cccc(CN2CCN(C(=O)Nc3ccc([N+](=O)[O-])cc3)CC2)c1,-11.4,2.8,-10.3,1.2,30.6*,-3.3
CC1c2nc3ccccc3n2C(CC(=O)NC2CC2)C(=O)N1Cc1ccccc1 (configuration not stated),7.5,3.7,-4.9,-0.3,4.5,-5.2
COc1ccc(CN(CC(=O)NC2CCCC2)C(=O)CCC(=O)Nc2nccs2)cc1,-1.9,-17.9,15.5,0.5,-12.8,-0.4
CN(C)C(=O)Nc1ccccc1CC[N+](=O)[O-],17.8,-8.5,4.9,-0.1,-4.2,-3.8
COc1ccc(C2c3ccc4ccccc4c3Oc3ncn(Cc4ccco4)c(=N)c32)cc1OC (configuration not stated),-13.8,25.9*,-11.9,0.2,8.9,-7.6
O=C(CCN1C(=O)C2C3C=CC(C3)C2C1=O)N1CCN(c2cccc(Cl)c2)CC1 (configuration not stated),3.9,0.9,-2.6,3.4,-28.2,1.7
COc1ccc(-c2cc(NC(C)=O)c3ncc(-c4ccc(OC)c(OC)c4)n3c2)c(OC)c1,4.5,2.2,-6.4,1.5,2.3,-5.9
O=C1CN(C(=O)c2ccc(Br)o2)C(c2ccccc2)c2cc(Br)ccc2N1 (configuration not stated),28.3,-9.6,3.0,3.3,-0.6,-1.3
CCCn1nnc(NC(=O)/C=C/c2ccc(C(C)C)cc2)n1,-10.7,60.2*,2.8,-0.3,-2.3,-0.8
CN(C)CCCOc1ccc2c(c1)Sc1ccccc1CC2=O,25.0,-1.5,-0.5,3.6,-1.6,24.2*
O=C(c1ccc(F)cc1)C1CCN(Cc2ccccc2)CC1,4.0,6.9,-7.9,15.9*,13.8,-4.6

# Assay outcomes deposited in PubChem BioAssay by The Scripps Research Institute Molecular Screening Center.
